Results filed as inconclusive are left out. The source made the active and inactive calls. Unless noted, the call rests on the fitted dose curve; in most records, active means well fitted curve in the direction sought with a large enough effect; inconclusive means small, poorly fitted or top-dose-only effect, or another doubt; inactive means no such curve, though single readings can be large; an effect the other way counts as inactive or inconclusive.

Chain of Glutaminase kidney isoform, mitochondrial (Homo sapiens) (O94925 whole entry, looked up, canonical isoform): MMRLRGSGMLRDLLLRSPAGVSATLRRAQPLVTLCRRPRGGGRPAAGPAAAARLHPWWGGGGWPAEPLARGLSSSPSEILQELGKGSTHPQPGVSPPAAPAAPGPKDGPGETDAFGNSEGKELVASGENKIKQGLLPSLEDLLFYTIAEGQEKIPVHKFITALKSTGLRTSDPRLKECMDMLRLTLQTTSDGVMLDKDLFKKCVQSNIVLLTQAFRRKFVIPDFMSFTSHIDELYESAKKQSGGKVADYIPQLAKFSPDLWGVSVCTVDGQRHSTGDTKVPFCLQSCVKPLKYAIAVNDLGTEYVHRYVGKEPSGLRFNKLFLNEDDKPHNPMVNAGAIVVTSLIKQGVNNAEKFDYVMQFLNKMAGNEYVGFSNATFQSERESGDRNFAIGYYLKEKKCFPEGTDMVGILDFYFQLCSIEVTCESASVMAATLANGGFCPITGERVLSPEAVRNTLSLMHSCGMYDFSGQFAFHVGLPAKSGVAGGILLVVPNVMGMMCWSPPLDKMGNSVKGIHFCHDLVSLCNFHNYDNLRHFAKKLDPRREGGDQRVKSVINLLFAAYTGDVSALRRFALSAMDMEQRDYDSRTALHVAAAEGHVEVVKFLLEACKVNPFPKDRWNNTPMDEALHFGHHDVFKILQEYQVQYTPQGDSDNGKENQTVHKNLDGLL

Tested on in the first test: not listed separately
The experiment in a line: S16 Schwann cell PMP22 intronic element firefly luciferase assay (AID 624032). Further: nearly all actives have a fitted effect of over 30% in size. Further: potency means the concentration at half of the fitted maximal effect.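 On activity change, negative = inhibition: plate controls were DMSO for no effect and PTC124 positive control mean for full effect.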 The conditions noted are these: S16 rat Schwann cells, PMP22 element FLuc, 24 h; series mostly up to 57.5 µM; activity change, negative = inhibition: at the top concentration. The method in brief:
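Rat S16 Schwann cells stably carrying a PMP22 intronic element-driven Fluc reporter were seeded overnight, then exposed to compounds for 24 h at 37 °C. Luminescence was normalized to PTC124 (positive control) and DMSO (0% activity).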
For `CC(C)C[C@H](NC(=O)[C@@H](O)[C@H](N)Cc1ccccc1)C(=O)O`, the “activity change, negative = inhibition” value was 7.09% (inactive).
Still for that read-out and setting: for `Nc1nc2c(ncn2COCCO)c(=O)[nH]1` the value was 1.85% [at 25.7 µM] (inactive); for `Cc1oncc1C(=O)Nc1ccc(C(F)(F)F)cc1`, 94.4% [at 25.7 µM] (inactive); for `CCOC(=O)C1=C[C@]2(CC)CCCN3CCc4c(n1c1ccccc41)[C@@H]32`, 4.97% (inactive).
Same read-out and setting: the result for `O=c1n(CCCN2CCN(c3cccc(Cl)c3)CC2)nc2ccccn12` reads 0.0662% [at 25.7 µM] (inactive).
`Nc1nc2ccc(OC(F)(F)F)cc2s1`: the “activity change, negative = inhibition” value is 79.9% (inactive).
For `C#Cc1cccc(Nc2ncnc3cc(OCCOC)c(OCCOC)cc23)c1`, the “activity change, negative = inhibition” value was -17.2% (inactive).
The same measure, in the same setting: for `CCc1ccc(CCOc2ccc(CC3SC(=O)NC3=O)cc2)nc1` (configuration not stated) the value was 65.5% (inactive).
On to `Clc1ccc(Nc2nnc(Cc3ccncc3)c3ccccc23)cc1`, for which the Potency was 20.3 µM (active).
In the case of `Cc1cc2c(C(C)C)c(O)c(O)c(C=O)c2c(O)c1-c1c(C)cc2c(C(C)C)c(O)c(O)c(C=O)c2c1O`, the “activity change, negative = inhibition” value is -13.8% (inactive).
Turning to `OC(CN1CCC(Cc2ccc(F)cc2)CC1)c1ccc(Cl)cc1` (configuration not stated), the “activity change, negative = inhibition” value is -25.3% (inactive).
Still for that read-out and setting: for `NCCCC(N)(C(=O)O)C(F)F` (configuration not stated) the value was -0.616% (inactive); for `NNCCc1ccccc1`, 60.1% [at 25.7 µM] (inactive); for `Cc1ccc(N(CC2=NCCN2)c2cccc(O)c2)cc1`, -19.4% (inactive).

Tested on in a further test: not listed separately
Briefly: S16 Schwann cell PMP22 intronic element beta-lactamase assay (AID 624044; calls by dose curve;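 further: 0% = DMSO and -100% = potassium clavulanate positive control; nearly all actives have a fitted effect of over 15% in size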). The conditions noted are these: S16 rat Schwann cells, PMP22 element beta-lactamase FRET, 24 h; series mostly up to 38.3 µM; ratio activity, negative = inhibition: at the top concentration. A digest of the protocol:
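Beta-lactamase reporter under a PMP22 intronic regulatory element in stable S16 rat Schwann cells; 24 h compound exposure. 460 nm blue signal normalized between DMSO (0%) and potassium clavulanate, with 535 nm FRET tracking viability; curves classed by r2 and response.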
Turning to `CC(C)C[C@H](NC(=O)[C@@H](O)[C@H](N)Cc1ccccc1)C(=O)O`, the “ratio activity, negative = inhibition” value is -5.22% (inactive).
Same read-out and setting: for `CCOC(=O)C1=C[C@]2(CC)CCCN3CCc4c(n1c1ccccc41)[C@@H]32` the value was 0.127% (inactive); for `CCOC(=O)N1CCC(=C2c3ccc(Cl)cc3CCc3cccnc32)CC1`, 2.71% (inactive); for `CCCc1nn(C)c2c(=O)[nH]c(-c3cc(S(=O)(=O)N4CCN(C)CC4)ccc3OCC)nc12`, 5.49% (inactive).
Consider `C#Cc1cccc(Nc2ncnc3cc(OCCOC)c(OCCOC)cc23)c1`, for which the “ratio activity, negative = inhibition” value is -41% (inactive).
Consider `CCc1ccc(CCOc2ccc(CC3SC(=O)NC3=O)cc2)nc1` (configuration not stated), for which the “ratio activity, negative = inhibition” value is 1.14% (inactive).
The same measure, in the same setting: the result for `Clc1ccc(Nc2nnc(Cc3ccncc3)c3ccccc23)cc1` reads -15.4% (inactive).
As for `Cc1cc2c(C(C)C)c(O)c(O)c(C=O)c2c(O)c1-c1c(C)cc2c(C(C)C)c(O)c(O)c(C=O)c2c1O`, the “ratio activity, negative = inhibition” value is -23% (inactive).
With `NCCCC(N)(C(=O)O)C(F)F` (configuration not stated), the “ratio activity, negative = inhibition” value is 1.06% (inactive).
Take `Cc1ccc(N(CC2=NCCN2)c2cccc(O)c2)cc1`: the “ratio activity, negative = inhibition” value is -0.531% (inactive).

Another test deals with Glutaminase kidney isoform, mitochondrial (Homo sapiens) (UniProt O94925). Briefly: qHTS for Inhibitors of Glutaminase (GLS): LOPAC Validation (AID 624146).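 Further: glutamate product detected by oxidase and peroxidase coupled Amplex red fluorescence gain; on the % scale 0 is the no-effect control and ±100 the full control effect; nearly all actives have a fitted effect of over 60% in size.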 The conditions noted are these: glutaminase enzyme activity inhibition; series mostly up to 46.1 µM; activity change, negative = inhibition: at the top concentration. The method in brief:
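Enzyme dispensed in phosphate buffer (45 mM, pH 8.2, 0.02% Tween-20), compounds pinned in, then 1 mM L-glutamine solution and the glutamate oxidase–HRP–Amplex Red mix added; fluorescence read immediately and again after 30 min at room temperature.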
With `Cc1cccc(-c2[nH]c(C(C)(C)C)nc2-c2ccc3nccnc3c2)n1`, the “activity change, negative = inhibition” value was -8.23% (inactive).
The same measure, in the same setting: for `CCC(C)N(C)C(=O)c1cc2ccccc2c(-c2ccccc2Cl)n1` (configuration not stated) the value was -15.3% (inactive); for `CCOC(=O)C1=C[C@]2(CC)CCCN3CCc4c(n1c1ccccc41)[C@@H]32`, -9.72% (inactive); for `O=c1n(CCCN2CCN(c3cccc(Cl)c3)CC2)nc2ccccn12`, -2.34% (inactive).
Take `Cc1cnc(NC(=O)C2=C(O)c3ccccc3S(=O)(=O)N2C)s1`: the “activity change, negative = inhibition” value was -29.8% (inactive).

Tested on in the next test: not listed separately
Briefly: qHTS of Trypanosoma Brucei Inhibitors: LOPAC Validation (AID 624147). Further: 0% is about no effect. The conditions noted are these: purified enzyme assay, luminescence, 45 min; series mostly up to 57.5 µM; activity change, negative = inhibition: at the top concentration. A digest of the protocol:
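Assay buffer: 50 mM TEA pH 7.2, 100 mM KCl, 10 mM MgCl2, 0.05% BSA, 0.01% Tween-20. Pyruvate kinase from T. brucei plus substrate met compound, then ADP (130 uM final). Luminescence was read post 45 min RT.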
In general terms: In qHTS, concentration-response curves come from the screen itself.
On to `CC(C)(Sc1ccc(CCN(CCCCC2CCCCC2)C(=O)NC2CCCCC2)cc1)C(=O)O`, for which the “activity change, negative = inhibition” value is -19% (inactive).
The same measure, in the same setting: the result for `CC(C)C[C@H](NC(=O)[C@@H](O)[C@H](N)Cc1ccccc1)C(=O)O` reads -1.55% (inactive); that for `Nc1nc2c(ncn2COCCO)c(=O)[nH]1`, -3.64% (inactive); that for `C1COC(NC(C2CC2)C2CC2)=N1`, -5.22% (inactive).
On the same count and under the same terms, for `Cc1cccc(-c2[nH]c(C(C)(C)C)nc2-c2ccc3nccnc3c2)n1` the value was -6.25% (inactive); for `CCC(C)N(C)C(=O)c1cc2ccccc2c(-c2ccccc2Cl)n1` (configuration not stated), -6.96% (inactive).
The same measure, in the same setting: the result for `Cc1oncc1C(=O)Nc1ccc(C(F)(F)F)cc1` reads -11.8% (inactive); that for `CCN(CC)CCCC(C)Nc1ccnc2cc(Cl)ccc12` (configuration not stated), -7.18% (inactive).
As for `CCn1cc(C(=O)O)c(=O)c2cc(F)c(N3CCNC(C)C3)c(F)c21` (configuration not stated), the “activity change, negative = inhibition” value is -15.1% (inactive).
Still for that read-out and setting: for `CCOC(=O)C1=C[C@]2(CC)CCCN3CCc4c(n1c1ccccc41)[C@@H]32` the value was -8.31% (inactive); for `CCOC(=O)N1CCC(=C2c3ccc(Cl)cc3CCc3cccnc32)CC1`, -7.86% (inactive).
The same measure, in the same setting: for `OC(CCN1CCCCC1)(c1ccccc1)C1CC2C=CC1C2` (configuration not stated) the value was -11% (inactive); for `O=c1n(CCCN2CCN(c3cccc(Cl)c3)CC2)nc2ccccn12`, -12.7% (inactive).
Same read-out and setting: for `Nc1nc2ccc(OC(F)(F)F)cc2s1` the value was -5.1% (inactive); for `O=C(O)COCCN1CCN(C(c2ccccc2)c2ccc(Cl)cc2)CC1` (configuration not stated), -6.08% (inactive).
Consider `Cc1cc2c(C(C)C)c(O)c(O)c(C=O)c2c(O)c1-c1c(C)cc2c(C(C)C)c(O)c(O)c(C=O)c2c1O`, for which the “activity change, negative = inhibition” value was -11.5% (inactive).
Same read-out and setting: for `OC(CN1CCC(Cc2ccc(F)cc2)CC1)c1ccc(Cl)cc1` (configuration not stated) the value was -7.37% (inactive); for `c1ccc([C@H]2CN3CCSC3=N2)cc1`, -9.69% (inactive).
As for `Cc1cnc(NC(=O)C2=C(O)c3ccccc3S(=O)(=O)N2C)s1`, the “activity change, negative = inhibition” value was -9.94% (inactive).
Same read-out and setting: the result for `NCCCC(N)(C(=O)O)C(F)F` (configuration not stated) reads -7.74% (inactive); that for `NNCCc1ccccc1`, -6.6% (inactive).
For `Cc1ccc(N(CC2=NCCN2)c2cccc(O)c2)cc1`, the “activity change, negative = inhibition” value is -14.5% (inactive).

In the next test the target is Glucagon-like peptide 1 receptor (Homo sapiens) (UniProt P43220). The experiment in a line: qHTS of GLP-1 Receptor Agonists: LOPAC Validation (AID 624148).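 Further: 0% is about no effect; higher luminescence signal means agonism.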 To be noted: GLP-1R agonist cell assay; series mostly up to 46.1 µM; activation: at the top concentration. The method in brief: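 HEK293 cells stably co-expressing a cAMP-responsive luciferase reporter and a hypersensitive GLP-1R were plated 12 h at 37 °C and exposed to compounds for 4-6 hr at 37 °C, 5% CO2. Luminescence was read 12 min after adding detection reagent.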
Chain of Glucagon-like peptide 1 receptor (Homo sapiens) (P43220 whole entry, looked up): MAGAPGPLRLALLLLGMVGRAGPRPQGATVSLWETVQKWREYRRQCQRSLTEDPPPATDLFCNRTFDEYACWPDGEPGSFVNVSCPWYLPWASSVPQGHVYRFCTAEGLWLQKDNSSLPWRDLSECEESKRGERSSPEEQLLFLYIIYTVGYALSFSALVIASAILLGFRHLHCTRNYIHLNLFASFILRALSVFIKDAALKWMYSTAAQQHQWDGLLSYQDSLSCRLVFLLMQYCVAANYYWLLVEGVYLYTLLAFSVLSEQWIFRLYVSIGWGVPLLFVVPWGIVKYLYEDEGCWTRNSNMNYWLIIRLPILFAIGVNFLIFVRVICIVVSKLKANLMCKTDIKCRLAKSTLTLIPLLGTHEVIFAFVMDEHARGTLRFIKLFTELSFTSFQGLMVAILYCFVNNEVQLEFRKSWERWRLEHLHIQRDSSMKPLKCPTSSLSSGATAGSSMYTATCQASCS
Take `CC(C)(Sc1ccc(CCN(CCCCC2CCCCC2)C(=O)NC2CCCCC2)cc1)C(=O)O`: the “activation” value is 0.628% (inactive).
Regarding `CC(C)C[C@H](NC(=O)[C@@H](O)[C@H](N)Cc1ccccc1)C(=O)O`, the “activation” value is -1.39% (inactive).
With `Nc1nc2c(ncn2COCCO)c(=O)[nH]1`, the “activation” value was -1.82% (inactive).
As to `C1COC(NC(C2CC2)C2CC2)=N1`, the “activation” value is -1.48% (inactive).
The same measure, in the same setting: for `Cc1cccc(-c2[nH]c(C(C)(C)C)nc2-c2ccc3nccnc3c2)n1` the value was 7.08% (inactive); for `CCC(C)N(C)C(=O)c1cc2ccccc2c(-c2ccccc2Cl)n1` (configuration not stated), 0.303% (inactive).
Same read-out and setting: the result for `Cc1oncc1C(=O)Nc1ccc(C(F)(F)F)cc1` reads -0.381% (inactive).
The same measure, in the same setting: the result for `CCN(CC)CCCC(C)Nc1ccnc2cc(Cl)ccc12` (configuration not stated) reads -1.39% (inactive).
Take `CCn1cc(C(=O)O)c(=O)c2cc(F)c(N3CCNC(C)C3)c(F)c21` (configuration not stated): the “activation” value is -1.01% (inactive).
On the same count and under the same terms, the result for `CCOC(=O)C1=C[C@]2(CC)CCCN3CCc4c(n1c1ccccc41)[C@@H]32` reads 5.15% (inactive).
Turning to `CCOC(=O)N1CCC(=C2c3ccc(Cl)cc3CCc3cccnc32)CC1`, the “activation” value is 0.926% (inactive).
The same measure, in the same setting: the result for `OC(CCN1CCCCC1)(c1ccccc1)C1CC2C=CC1C2` (configuration not stated) reads -1.37% (inactive); that for `O=c1n(CCCN2CCN(c3cccc(Cl)c3)CC2)nc2ccccn12`, -0.905% (inactive).
The same measure, in the same setting: the result for `Nc1nc2ccc(OC(F)(F)F)cc2s1` reads 4.86% (inactive); that for `O=C(O)COCCN1CCN(C(c2ccccc2)c2ccc(Cl)cc2)CC1` (configuration not stated), -1.72% (inactive).
With `Cc1cc2c(C(C)C)c(O)c(O)c(C=O)c2c(O)c1-c1c(C)cc2c(C(C)C)c(O)c(O)c(C=O)c2c1O`, the “activation” value is 10.6% (inactive).
Take `OC(CN1CCC(Cc2ccc(F)cc2)CC1)c1ccc(Cl)cc1` (configuration not stated): the “activation” value is -1.6% (inactive).
On the same count and under the same terms, for `c1ccc([C@H]2CN3CCSC3=N2)cc1` the value was -1.87% (inactive); for `NCCCC(N)(C(=O)O)C(F)F` (configuration not stated), 0.8% (inactive).
Still for that read-out and setting: the result for `NNCCc1ccccc1` reads 4.4% (inactive).
Regarding `Cc1ccc(N(CC2=NCCN2)c2cccc(O)c2)cc1`, the “activation” value was 0.851% (inactive).
